From PubChem
In the library only some 2.4% were active in any assay of this set; here they are far more common.
PTAP TSG101 blk: blocks PTAP/TSG101 interaction to inhibit HIV-1 budding; 340,000 tested, under 10 active; Q99816; Fluorescence polarization, FITC-PTAP peptide / Tsg101 binding; Potency, µM (series often up to 115 µM), for inactives: top-dose activity change, negative = inhibition, usual class: inhibitors; active = well fitted inhibition curve with a large enough effect in the main read-out, with a control signal flat, not every such curve was filed as active; inconclusive = small, poorly fitted or top-dose-only effect, or effect the other way, or a change in a side signal; inactive = no such curve, though single readings can be large or run the other way; note: % of control where 0% means no effect
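Fluorescence polarization binding of Tsg101 binding domain (10 uM final) to FITC-labeled PTAP peptide (50 nM final) in HEPES pH 7.5 buffer with NaCl, Tween 20, EDTA, TCEP. Compounds added before peptide; binding 20 min at RT.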
ClpP mod: qHTS Assay for Activators of ClpP | Potency, µM (highest dose often 57.5 µM), inactives show top-dose activity change, negative = active | AID 651965, 2013 | purified B. subtilis ClpP, FRET peptide cleavage, 20 min | ATP-dependent Clp protease proteolytic subunit (Bacillus subtilis (strain 168)), P80244 | hit rate 1.9% among 340,000; active = well fitted falling curve with a large enough effect; inconclusive = small, poorly fitted or top-dose-only effect; inactive = no such curve, though single readings can be large or run the other way; note: the source files actives as falling curves though it sought activators and does not explain the sign; nearly all actives have a fitted effect of over 65% in size
Target sequence (P80244 whole entry, looked up): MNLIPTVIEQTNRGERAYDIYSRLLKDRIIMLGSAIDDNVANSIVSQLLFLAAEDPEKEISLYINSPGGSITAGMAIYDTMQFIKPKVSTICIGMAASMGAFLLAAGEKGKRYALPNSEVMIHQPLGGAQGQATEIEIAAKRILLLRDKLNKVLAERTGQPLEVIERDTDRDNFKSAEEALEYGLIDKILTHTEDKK
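Purified B. subtilis ClpP, 10 microg/mL final in Tris/HCl pH8 with KCl, BSA, glycerol and Tween-20, cleaved an Abz/nitrotyrosine-quenched decapeptide. Fluorescence (ex 320, em 430) was read at 0 and 20 min at room temperature. Delta was normalized to 5.8 microM ADEP and DMSO/no-enzyme controls.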
Rango release inh: prevents RanGTP from dissociating the Rango-importin beta complex | O95149+P62826 | Biochemical FRET Rango-importin beta, RanGTP-induced dissociation | Potency, µM (doses to about 46.1 µM), without a hit: at the highest dose activity change, negative = inhibition | hit rate 0.071% among 340,000 | AID 540253; calls by dose curve; note: % of control where 0% means no effect; nearly all actives have a fitted effect of over 45% in size
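Recombinant Rango FRET biosensor (EYFP–snurportin 1 IBB–cerulean CFP10) at 0.1 uM premixed with 0.25 uM importin beta in PBS, 1 mM DTT, 0.02% Tween-20, 0.1% BSA. Compound added 5 min; RanGTP-RCC1 (0.6 uM Ran, 2 mM GTP, 0.2 uM RCC1) then triggers release, read at 45 min.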
ALOX12 inh: ALOX12 (human) lipoxygenase inhibition; purified 12hLO, xylenol orange hydroperoxide absorbance; Potency, µM (top dose mostly 108 µM), without a hit: at the highest dose activity change, negative = inhibition, hits mostly inhibitors; hit rate 1.1% among 580,000; note: % is set by controls: 0 for no effect and ±100 for the full control effect
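Hydroperoxide product was detected by ferrous iron/xylenol orange as the 573 to 405 nm absorbance ratio. Arachidonic acid at 40 uM (final) was turned over for 30 min at room temperature by 150 nM human 12hLO, pH 7.0 Hepes buffer, after 15 min compound preincubation.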
Rango complex inh: prevents formation of the Rango-importin beta complex; hit rate 0.031% among 340,000; Potency, µM (titrated, usually from 92.2 µM), for the others: at the top dose inhibition of complex formation; Q14974; AID 540263; Rango CFP/YFP FRET sensor + importin beta, 45 min; calls by dose curve;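 note: 0% = DMSO wells and 100% = buffer wells lacking importin beta; nearly all actives have a fitted effect of over 15% in size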
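FRET biosensor (snurportin 1 IBB flanked by EYFP and cerulean), 50 nM, with compound 5 min, then 0.125 microM importin beta in PBS, 1 mM DTT, 0.02% Tween-20, 0.1% BSA. CFP/YFP ratio read after 45 min at room temperature; pre-read flags interference.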
TDP1 inh: TDP1 (human) enzyme inhibition. Potency, µM (top dose mostly 130 µM), for the others: at the top dose activity change, negative = inhibition, actives largely listed as inhibitors. recombinant TDP1, AlphaScreen DNA substrate cleavage. hit rate 0.28% among 350,000. Q9NUW8; note: % is set by controls: 0 for no effect and ±100 for the full control effect; nearly all actives have a fitted effect of over 40% in size
Target sequence (Q9NUW8 whole entry, looked up): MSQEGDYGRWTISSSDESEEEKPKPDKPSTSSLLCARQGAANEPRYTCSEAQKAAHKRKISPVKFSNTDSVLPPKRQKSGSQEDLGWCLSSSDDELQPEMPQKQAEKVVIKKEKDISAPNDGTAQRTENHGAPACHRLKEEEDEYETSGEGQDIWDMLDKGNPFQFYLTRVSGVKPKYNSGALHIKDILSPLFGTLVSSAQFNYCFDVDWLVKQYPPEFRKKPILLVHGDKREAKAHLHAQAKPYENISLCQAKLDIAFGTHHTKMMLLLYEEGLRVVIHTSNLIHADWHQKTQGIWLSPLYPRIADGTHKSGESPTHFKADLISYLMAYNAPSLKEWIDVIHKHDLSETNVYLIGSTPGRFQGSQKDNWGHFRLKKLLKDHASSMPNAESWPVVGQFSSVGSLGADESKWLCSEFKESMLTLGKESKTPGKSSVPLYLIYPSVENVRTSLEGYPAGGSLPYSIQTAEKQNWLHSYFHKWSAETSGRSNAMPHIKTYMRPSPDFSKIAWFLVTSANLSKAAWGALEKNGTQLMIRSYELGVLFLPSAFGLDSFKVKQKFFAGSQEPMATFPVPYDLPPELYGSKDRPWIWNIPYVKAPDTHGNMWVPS
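AlphaScreen read-out: signal falls as enzyme removes the 3' tyrosine-FITC from a 5'-biotinylated DNA oligo (15 nM, 5 min, RT). Enzyme was E. coli-made recombinant Tdp1 at 1 nM, exposed to compound for 15 min beforehand; beads 10 ug/ml, 10 min.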
Numbers without * were called inactive; ? = inconclusive; · = no result shown; ! = a repeat was not active; [ ] = dose if it differs, or a comment. Unless noted, calls come from the whole dose curve; as a rule, active = well fitted curve in the direction sought with a large enough effect; inconclusive = small, poorly fitted or top-dose-only effect, or another doubt; inactive = no such curve, though single readings can be large; an effect the other way counts as inactive or inconclusive. Potency is the fitted concentration of half-maximal effect.

SMILES	PTAP TSG101 blk	ClpP mod	Rango release inh	ALOX12 inh	Rango complex inh	TDP1 inh
Cc1oc(-c2nc(C#N)c(NCc3ccc(F)cc3)o2)cc1S(=O)(=O)N1CCCC1	·	·	·	4.1%	·	·
c1csc(CNCc2ccncc2)c1	-2.6%	·	-5.8%	?	-1.0%	0.0%
CN1CCCCCC1=NCCn1cnc2c1c(=O)n(C)c(=O)n2C	·	·	·	-3.4%	·	·
O=C1c2ccccc2C(=O)c2c1ccc(O)c2O	?	2.5%	1.6%	2.28µM*!	?	8.3%
COc1ccc(/C(C)=N/NC(=O)c2ccc(CSc3cccc4cccnc34)cc2)cc1OC	-4.1%	22.4µM*	0.9%	21.3%	3.5%	4.1%
CC1CCN(C(=O)C[C@@H]2c3nc(NC(=O)C(C)(C)C)sc3C[C@@H]3[C@](C)(CO)[C@H](O)CC[C@]32C)CC1	·	·	·	2.9%	·	·
O=C1NC(=Nc2ccc(Cl)cc2)/C(=C/c2ccco2)S1	-2.4%	·	-22.7%	25.1µM*	?	·
O=C(CSc1n[nH]c(-c2ccc(Br)cc2)n1)c1cc(F)ccc1F	·	·	·	31.6µM*	·	·
COc1cc(NC(=O)c2cccc(Cl)c2)ccc1NC(=O)c1cc2ccccc2o1	·	·	·	-7.2%	·	·
CCc1ccc(OCC(=O)NNC(=S)NC(=O)C2CCCCC2)c(Br)c1	-11.1%	1.0%	-9.7%	7.94µM*	4.4%	7.7%
CC(=O)c1c(N2CCN(c3ccccc3)CC2)nc(=S)n(-c2ccccc2)c1C	-6.1%	-1.5%	-18.0%	?	?	3.0%
CCN1CCN(c2oc(-c3ccc(OC)c(OC)c3)nc2C#N)CC1	·	·	·	-1.0%	·	·
CCOC(=O)C1=C(C)OC(N)=C(C#N)C1c1cc2cc(C)ccc2nc1N1CCCCC1 (configuration not stated)	-4.3%	28.2µM*	-18.8%	?	?	7.3%
NC(=O)COc1ccc2cc(-c3ccc(F)cc3)c(=O)oc2c1	3.8%	·	-26.1%	36.6%	?	-11.8%
CCc1ccc2nc3nc(C)cc(C)c3c(N)c2c1	-10.2%	11.2µM*	?	0.3%	?	-2.9%
CC(=O)N1CCC(C(=O)NCc2ccccc2)(N(C(=O)c2ccc(C)cc2)c2cccc(C)c2)CC1	·	·	·	22.5%	·	·
C#CCOC(=O)Nc1ccc(=O)n(Cc2c(Cl)cccc2Cl)c1	-7.1%	28.2µM*	12.1%	-15.5%	-4.9%	-5.9%
COc1ccc(C2Cn3nnc(C(=O)N4CCC(C(=O)NCCC5=CCCCC5)CC4)c3CO2)cc1 (configuration not stated)	·	·	·	8.2%	·	·
c1ccc(Oc2ccc(-c3ccnc4nc(N5CCOCC5)nn34)cc2)cc1	-2.1%	·	0.2%	5.5%	?	2.7%
CCOc1cc(N2CCOCC2)c(OCC)cc1NC(=O)[C@H](C)N1C(=O)C2CC=CCC2C1=O (some centres not stated)	2.2%	·	1.2%	0.0%	-1.2%	-3.6%
Cc1nc(C)c(C(=O)NCC2Cn3cccc3C(=O)N2Cc2ccccc2)s1 (configuration not stated)	·	·	·	26.4%	·	·
CN1CCN(c2ncncc2-c2ccccc2Cl)CC1	·	·	·	39.8µM*	·	·
N#Cc1nc(-c2ccc(OCc3ccccc3)cc2)oc1N1CCOCC1	-2.9%	28.2µM*	-19.8%	11.5%	0.5%	-1.0%
COc1ccc2c(c1)C(n1c(C)ccc1C)C(=O)N2Cc1ccc(C(F)(F)F)cc1 (configuration not stated)	·	·	·	12.6µM*	·	·
NCCCCCC(=O)N/N=C/c1coc2ccccc2c1=O	-2.2%	17.8µM*	21.3%	0.0%	2.1%	3.9%
SMILES	PTAP TSG101 blk	ClpP mod	Rango release inh	ALOX12 inh	Rango complex inh	TDP1 inh
CCc1nnc(SCc2cn3c(C)cc(C)nc3n2)n1N	-0.3%	11.2µM*	-1.4%	?	0.3%	6.9%
N#CCCN1CCN(S(=O)(=O)c2ccc3c(c2)CCC3)CC1	-3.4%	1.9%	7.0%	359.5%	0.6%	1.9%
COc1ccc(CCn2c(N)c(C(=O)NCc3ccco3)c3nc4ccccc4nc32)cc1OC	-0.7%	28.2µM*	?	-23.5%	?	4.1%
CCOc1ccc(NC(=O)c2ncoc2-c2cccs2)cc1	·	·	·	12.3%	·	·
COc1ccc(-c2ccc(C(=O)Nc3ccc(OC)nc3)c3occc23)c(C)c1	·	35.5µM*	·	-7.1%	·	·
COc1ccc(NCc2cc3cc4c(cc3n(CC(=O)Nc3cc(C)cc(C)c3)c2=O)OCO4)cc1	·	23.9%	·	-30.1%	·	2.8%
O=C(NCCO)c1nc(C(=O)c2ccc(Cl)cc2)c2ccccc2n1	·	-0.3%	0.2%	-11.4%	0.4%	1.3%
Cc1cc(/C=C(/C#N)c2nc3ccccc3[nH]2)cc(C)c1OCc1ccccn1	·	·	·	-7.2%	·	·
c1ccc(Nc2nc(NCC3CCCO3)c3ccccc3n2)cc1 (configuration not stated)	-4.1%	·	-0.4%	44.7µM*	?	6.3%
O=C1[C@@H]2C[C@@H](O)CN2C2(CN(Cc3ccccc3)C2)C(=O)N1Cc1ccccc1Cl	·	·	·	-15.2%[176 µM]	·	·
O=C(Cn1nc(-c2ccc(F)cc2)ccc1=O)NC1CCCc2c1[nH]c1ccccc21 (configuration not stated)	·	·	·	35.5µM*	·	·
O=C(c1ccc(Cl)cc1)N1CC2(Cc3ccccc3NC2=O)C1	·	·	·	4.6%[6.33 µM]	·	·
CC1CCN(S(=O)(=O)c2ccc3[nH]cc(C(=O)NCCN4CCOCC4)c(=O)c3c2)CC1	-2.1%	25.1µM*	12.8%	430.3%	1.7%	8.7%
Nc1c(C(=O)Nc2ccc(S(=O)(=O)N3CCCC3)cc2)sc2nc3ccc(OC(F)(F)F)cc3cc12	?	?	?	?	?	1.4%
C=CCNc1oc(-c2cccc3ccccc23)nc1C#N	-3.5%	3.16µM*	4.8%	?	-2.2%	2.1%
CCC(=O)Nc1nnc(-c2ccccn2)o1	-4.1%	?	-1.1%	-9.6%	-0.2%	2.7%
CC1(C)CC(=O)C2=C(C1)OC(N)=C(C#N)C2c1ccc(-c2ccc(Br)cc2)o1 (configuration not stated)	·	·	·	20µM*	·	·
COc1cccc(/C=C(\CC(=O)O)c2nc3ccccc3s2)c1	-2.8%	·	12.3%	-17.3%	1.1%	2.3%
CCOc1cc(/C=C(\C#N)C(=O)Nc2cccc(C(=O)O)c2)ccc1OCc1ccccc1Cl	-3.5%	-0.8%	0.8%	3.1%	4.9%	79.4µM*
CC(C)n1cc(C(=O)N2CCCC(c3nnc(Cn4ccnc4)n3C)C2)cn1 (configuration not stated)	·	·	·	20.0%	·	·
